In PubChem BioAssay (Tox21):
Values without a mark were called inactive. Where a call stands in place of a potency, no number is given. Active and inactive are the calls of the source. Calls follow the shape of the full dose curve.

The compounds below were run against Acetylcholinesterase (Homo sapiens) (UniProt P22303) (assay: Acetylcholinesterase (AChE) small molecule antagonists: enzyme-based qHTS assay (AID 1347397; also: nearly all actives have a fitted effect of over 55% in size)). Details: Potency: AChE enzyme activity inhibition; outcome: AChE enzyme activity inhibition; series mostly up to 115 µM.
Acetylcholinesterase (Homo sapiens), sequence (P22303 whole entry, looked up): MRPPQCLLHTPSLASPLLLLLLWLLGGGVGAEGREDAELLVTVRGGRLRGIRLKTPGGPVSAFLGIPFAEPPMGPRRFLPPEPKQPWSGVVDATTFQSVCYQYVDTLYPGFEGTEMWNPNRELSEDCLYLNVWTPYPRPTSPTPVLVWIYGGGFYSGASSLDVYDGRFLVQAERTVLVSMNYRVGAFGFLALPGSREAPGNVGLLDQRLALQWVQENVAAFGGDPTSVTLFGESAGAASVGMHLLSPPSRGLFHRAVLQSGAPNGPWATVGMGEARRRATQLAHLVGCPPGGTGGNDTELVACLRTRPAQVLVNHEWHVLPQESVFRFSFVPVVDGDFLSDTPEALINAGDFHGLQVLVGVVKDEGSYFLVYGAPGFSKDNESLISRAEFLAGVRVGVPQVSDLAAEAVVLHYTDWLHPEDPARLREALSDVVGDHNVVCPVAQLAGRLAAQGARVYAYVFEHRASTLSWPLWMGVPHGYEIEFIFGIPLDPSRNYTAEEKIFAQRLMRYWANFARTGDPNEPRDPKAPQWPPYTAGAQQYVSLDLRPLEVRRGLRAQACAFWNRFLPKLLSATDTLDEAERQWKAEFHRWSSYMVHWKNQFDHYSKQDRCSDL
Excerpt: National Center for Advancing Translational Sciences [NCATS]
Division of Preclinical Innovation [DPI]
U.S. Environmental Protection Agency [EPA]
National Institutes of Environmental Health Sciences [NIEHS]
National Toxicology Program [NTP]
U.S. Food and Drug Administration [FDA]
Acetylcholinesterase (AChE) is the primary cholinesterase in the body that hydrolyzes a key neurotransmitter, acetylcholine. Inhibition of AChE activity can lead to neurotoxicity. The known inhibitors include organophosphorous pesticides (OP), chemical warfare agents, drugs, and various phytochemicals.
An enzyme-based assay with the recombinant human AChE and Amplite Colormetric acetylcholinesterase assay kit (AAT Bioquest, Sunnyvale, CA) was used to evaluate the chemicals in the Tox21 10K library that inhibit AChE activity. The assay uses 5, 5-dithiobis-(2-nitrobenzoic acid) (DTNB) to quantify the thiocholine produced from the hydrolysis of acetylthiocholine by AChE.
Tox21 Assay Protocol Summary:
For the enzyme-based AChE assay, recombinant human AChE (50 mU/mL) in 4 uL/well was dispensed into black, clear-bottom 1536-well plates using a Multidrop Combi dispenser (Thermo Scientific, MA). Then, 23 nL of compound or DMSO (vehicle control) was transferred into the assay plates by a Pintool Station (Wako Automation, CA). The plates were incubated for 30 min at room temperature, followed by the addition of 4 uL of colorimetric detection cocktail solution (DTNB, acetylthiocholine) into each well using a Flying Reagent Dispenser (Beckman Coulter, CA) and then 10 min incubation at room temperature.
For `CCCCC(=O)O[C@]1(C(=O)CO)CC[C@H]2[C@@H]3CCC4=CC(=O)CC[C@]4(C)[C@H]3[C@@H](O)C[C@@]21C`, the Potency was “inactive”. `CCCCCCCCCCCCCCCCO` was tested, and the Potency was “inactive”. In the case of `NCCCN(CCO)CCO`, the Potency is reported as “inactive”. In the case of `CCC(C)c1cc(C(C)(C)C)c(O)c(C(C)(C)C)c1` (stereo not given), the Potency is reported as “inactive”. For `NC=O`, the Potency was “inactive”. In the case of `NC(=O)CCCCC1CCSS1` (stereo not given), the Potency is reported as “inactive”. With `CC(=O)[C@H]1CC[C@H]2[C@@H]3CC=C4C[C@@H](O)CC[C@]4(C)[C@H]3CC[C@]12C` the Potency was “inactive”. In the case of `O=C(O)Cc1ccc(-c2ccccc2)cc1`, the Potency is reported as “inactive”. `C=CC(=O)Nc1cc2c(Nc3ccc(F)c(Cl)c3)ncnc2cc1OCCCN1CCOCC1` was tested, and the Potency was “inactive”. In the case of `IC(I)I`, the Potency is reported as “inactive”. For `O=C(O)c1ccc(-n2nc(-c3ccccc3O)nc2-c2ccccc2O)cc1`, the Potency was “inactive”. For `CCC1OCC(COc2ccc(Oc3ccccc3)cc2)O1` (stereo not given), the Potency was “inactive”. With `CCCCCCCCNC(C)C(O)c1ccc(SC(C)C)cc1` (stereo not given) the Potency was “inactive”. With `NC(N)=NCCN1CCCCCCC1` the activity change, negative = inhibition was 0% [at 0.435 µM]. For `Nc1nc(Cl)nc2c1ncn2[C@H]1C[C@H](O)[C@@H](CO)O1`, the Potency was “inactive”. With `O=C1c2ccccc2C(=O)C1c1nc2ccccc2c(Br)c1O` the Potency was “inactive”. With `CC(O)CNCC(C)O` (stereo not given) the Potency was “inactive”. For `BrC1CCC(Br)C(Br)CCC(Br)C(Br)CCC1Br` (stereo not given), the Potency was “inactive”. For `CN1CCN(c2c(F)cc3c(=O)c(C(=O)O)cn(CCF)c3c2F)CC1`, the Potency was “inactive”. For `CCCCCCCCCCCCC`, the Potency was “inactive”. In the case of `C=C(C)C(=O)OCC(C)C`, the Potency is reported as “inactive”. In the case of `O=C(OCC1CO1)C1CCCCC1C(=O)OCC1CO1` (stereo not given), the Potency is reported as “inactive”. With `CC(C)CC(=O)CC(C)CC(C)C` (stereo not given) the Potency was “inactive”. With `CCn1c2ccccc2c2cc([N+](=O)[O-])ccc21` the Potency was “inactive”. For `CC(C)Cc1ccccc1`, the Potency was “inactive”. With `COC(=O)c1ccccc1C(=O)O` the Potency was “inactive”. `COCCOCCOCCOCCO` was tested, and the Potency was “inactive”. `O=C1c2cccc(O)c2C(=O)c2c(O)cc(CO)cc21` was tested, and the Potency was “inactive”. `CCCCNC(=O)NCCCC` was tested, and the Potency was “inactive”. With `O=C(NO)C1(NS(=O)(=O)c2ccc(Oc3ccc(F)cc3)cc2)CCOCC1` the Potency was “inactive”. In the case of `OCCO`, the Potency is reported as “inactive”. With `CC(=O)N1C[C@H](O)C[C@H]1C(=O)O` the Potency was “inactive”. In the case of `NC(=O)N1c2ccccc2C=Cc2ccccc21`, the Potency is reported as “inactive”. In the case of `O=C1O[C@H]([C@H](O)CO)C(O)=C1O`, the Potency is reported as “inactive”. `CC(CN)CCCN` (stereo not given) was tested, and the Potency was “inactive”. For `CC1=CC(O)CC(C)(C)C1` (stereo not given), the Potency was “inactive”. With `C1CN(SSN2CCOCC2)CCO1` the Potency was “inactive”. `Oc1ccc(OCc2ccccc2)cc1` was tested, and the Potency was “inactive”. With `C=Cc1ccncc1` the Potency was “inactive”. With `Nc1nc2c(ncn2COCCO)c(=O)[nH]1` the Potency was “inactive”.
